Assay results published in the supplement of paper PMC10849652.
Of roughly 7,900 targets only a part is listed; those with a hit were picked by preference. About 0.6% of all pairs of compound and target were hits. A number with no mark means an inactive call.

How the values were obtained:
Assay in all cases: log2 fold change, soluble protein after heating vs DMSO (PISA); higher = thermal stabilisation; K562 cells, 10 uM, 30 min; active = over 0.2 and 3.5 SD of the protein, either way, in both replicates (recomputed)
IRAK-1-4 Inhibitor I = compound: C1COCCN1CCN2C3=CC=CC=C3N=C2NC(=O)C4=CC(=CC=C4)[N+](=O)[O-] [IRAK-1-4 Inhibitor I]
Method in brief: (§1)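 Thermal stability values are relative to control samples and come from duplicates. They are expressed as log2 fold changes. For measurement, K562 cells (2×10^6 cells/mL) received 10 μM compound for 30 min, and aliquots were heated for 3 min over 48°C-58°C, pooled, and extracted at 4°C in PBS with 0.5% NP-40. Soluble protein, the supernatant after 21,000xg for 90 min, was quantified by TMTpro 16plex LC-MS/MS with equalised channel sums.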

ibrutinib = compound: C=CC(=O)N1CCC[C@@H](n2nc(-c3ccc(Oc4ccccc4)cc3)c3c(N)ncnc32)C1 [ibrutinib]
Method in brief: as §1

[1] = compound: CC(=O)c1cnc2ccc(-c3cc(Cl)c(O)c(Cl)c3)nc2c1N[C@H]1CC[C@H](CN(C)C)CC1
Method in brief: as §1

ralimetinib = compound: CC(C)(C)Cn1c(N)nc2ccc(-c3[nH]c(C(C)(C)C)nc3-c3ccc(F)cc3)nc21 [ralimetinib]
Method in brief: as §1

[2] = compound: CC(C)(O)CC(=O)NCCn1ccc2ncnc(Nc3ccc(Oc4cccc(C(F)(F)F)c4)c(Cl)c3)c21
Method in brief: as §1

[3] = compound: CC(C)C1=C2N=C(C=C(N2N=C1)NCC3=CC=CC=C3)NCCCCCCN
Method in brief: as §1

[4] = compound: CC(C)C[C@@H](C=O)NC(=O)[C@H](CC(C)C)NC(=O)[C@H](CC(C)C)NC(=O)OCc1ccccc1
Method in brief: as §1

pinometostat = compound: CC(C)N(C[C@H]1O[C@@H](n2cnc3c(N)ncnc32)[C@H](O)[C@@H]1O)[C@H]1C[C@@H](CCc2nc3cc(C(C)(C)C)ccc3[nH]2)C1 [pinometostat]
Method in brief: as §1

[5] = compound: CC1=C(C(CC(=O)N1)C2=CC=C(C=C2)C(F)(F)F)C(=O)NC3=C(C=C4C(=C3)C=NN4)F
Method in brief: as §1

[6] = compound: CC1=C(C2=C(C=C1)C(=O)C3=CC=CC=C3N2CCCN)C
Method in brief: as §1

[7] = compound: CC1=C(C=C(C=C1)NC(=O)C2=CC(=CC=C2)C(C)(C)C#N)NC3=CC4=C(C=C3)N=CN(C4=O)C
Method in brief: as §1

[8] = compound: CC1=C(C=C(C=C1)NC(=O)C2=CC(=CC=C2)N(C)C)NC(=O)C3=CC=C(C=C3)O
Method in brief: as §1

[9] = compound: CC1=CC=C(C=C1)SC2=C3C=C(SC3=CN=C2)C(=O)N
Method in brief: as §1

[10] = compound: CC1=NC(=CC=C1)C2=C(N=C(N2)C(C)(C)C)C3=CC4=NC=CN=C4C=C3
Method in brief: as §1

Nexturastat A = compound: CCCCN(Cc1ccc(C(=O)NO)cc1)C(=O)Nc1ccccc1 [Nexturastat A]
Method in brief: as §1

vemurafenib = compound: CCCS(=O)(=O)Nc1ccc(F)c(C(=O)c2c[nH]c3ncc(-c4ccc(Cl)cc4)cc23)c1F [vemurafenib]
Method in brief: as §1

[11] = compound: CCCS(=O)(=O)Nc1ccc(F)c(C(=O)c2c[nH]c3ncc(Cl)cc23)c1F
Method in brief: as §1

[12] = compound: CCCc1cc(C)[nH]c(=O)c1CNC(=O)c1cc(-c2ccnc(N3CCN(C)CC3)c2)cc2c1cnn2C(C)C
Method in brief: as §1

givinostat = compound: CCN(CC)Cc1ccc2cc(COC(=O)Nc3ccc(C(=O)NO)cc3)ccc2c1 [givinostat]
Method in brief: as §1

barasertib = compound: CCN(CCCOc1ccc2c(Nc3cc(CC(=O)Nc4cccc(F)c4)[nH]n3)ncnc2c1)CCOP(=O)(O)O [barasertib]
Method in brief: as §1

Chain of UniProt P34913 (P34913 whole entry, looked up): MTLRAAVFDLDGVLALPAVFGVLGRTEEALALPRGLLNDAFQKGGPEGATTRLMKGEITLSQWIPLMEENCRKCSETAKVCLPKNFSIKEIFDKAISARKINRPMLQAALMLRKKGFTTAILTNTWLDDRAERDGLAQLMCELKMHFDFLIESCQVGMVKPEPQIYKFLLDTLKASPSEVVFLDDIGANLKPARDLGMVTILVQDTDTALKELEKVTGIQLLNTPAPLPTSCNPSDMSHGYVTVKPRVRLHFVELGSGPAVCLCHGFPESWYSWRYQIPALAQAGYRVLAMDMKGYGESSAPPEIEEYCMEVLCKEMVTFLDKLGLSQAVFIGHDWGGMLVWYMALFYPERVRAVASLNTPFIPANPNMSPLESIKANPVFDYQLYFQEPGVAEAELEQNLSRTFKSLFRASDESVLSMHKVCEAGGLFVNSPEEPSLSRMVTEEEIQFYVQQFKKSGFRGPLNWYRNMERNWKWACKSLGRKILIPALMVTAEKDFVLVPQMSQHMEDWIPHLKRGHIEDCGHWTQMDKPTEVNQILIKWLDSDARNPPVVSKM
Chain of UniProt Q9H773 (Q9H773 whole entry, looked up): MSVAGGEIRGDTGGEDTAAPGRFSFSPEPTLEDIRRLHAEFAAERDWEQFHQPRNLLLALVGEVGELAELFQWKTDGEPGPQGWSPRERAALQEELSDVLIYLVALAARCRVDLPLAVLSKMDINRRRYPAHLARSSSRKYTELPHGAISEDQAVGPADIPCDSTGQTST
Chain of UniProt Q96PV7 (Q96PV7 whole entry, looked up): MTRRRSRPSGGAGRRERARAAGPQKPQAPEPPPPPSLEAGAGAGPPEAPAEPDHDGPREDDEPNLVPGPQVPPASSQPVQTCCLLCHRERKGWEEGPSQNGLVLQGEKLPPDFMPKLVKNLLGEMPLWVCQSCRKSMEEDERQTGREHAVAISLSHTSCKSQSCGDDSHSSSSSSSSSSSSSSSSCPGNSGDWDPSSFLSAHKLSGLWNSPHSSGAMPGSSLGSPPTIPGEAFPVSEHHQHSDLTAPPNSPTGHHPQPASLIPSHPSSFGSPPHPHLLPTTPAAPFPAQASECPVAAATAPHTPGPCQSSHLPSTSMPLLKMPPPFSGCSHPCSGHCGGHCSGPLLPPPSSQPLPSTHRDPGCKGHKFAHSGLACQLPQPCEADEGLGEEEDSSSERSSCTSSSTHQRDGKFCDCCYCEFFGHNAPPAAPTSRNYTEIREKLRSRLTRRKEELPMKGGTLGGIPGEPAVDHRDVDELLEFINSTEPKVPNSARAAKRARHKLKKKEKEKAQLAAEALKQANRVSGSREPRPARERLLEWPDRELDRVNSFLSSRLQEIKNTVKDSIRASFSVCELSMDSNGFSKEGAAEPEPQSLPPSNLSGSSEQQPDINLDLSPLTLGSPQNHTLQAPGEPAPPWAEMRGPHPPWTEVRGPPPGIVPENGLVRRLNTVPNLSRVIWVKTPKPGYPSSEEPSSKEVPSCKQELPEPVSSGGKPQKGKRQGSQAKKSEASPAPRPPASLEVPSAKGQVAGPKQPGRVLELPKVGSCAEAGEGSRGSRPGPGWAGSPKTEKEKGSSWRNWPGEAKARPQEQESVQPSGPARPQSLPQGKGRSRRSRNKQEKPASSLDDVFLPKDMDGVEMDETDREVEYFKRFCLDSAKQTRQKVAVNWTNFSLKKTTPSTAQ
Chain of UniProt Q96FC9 (Q96FC9 whole entry, looked up): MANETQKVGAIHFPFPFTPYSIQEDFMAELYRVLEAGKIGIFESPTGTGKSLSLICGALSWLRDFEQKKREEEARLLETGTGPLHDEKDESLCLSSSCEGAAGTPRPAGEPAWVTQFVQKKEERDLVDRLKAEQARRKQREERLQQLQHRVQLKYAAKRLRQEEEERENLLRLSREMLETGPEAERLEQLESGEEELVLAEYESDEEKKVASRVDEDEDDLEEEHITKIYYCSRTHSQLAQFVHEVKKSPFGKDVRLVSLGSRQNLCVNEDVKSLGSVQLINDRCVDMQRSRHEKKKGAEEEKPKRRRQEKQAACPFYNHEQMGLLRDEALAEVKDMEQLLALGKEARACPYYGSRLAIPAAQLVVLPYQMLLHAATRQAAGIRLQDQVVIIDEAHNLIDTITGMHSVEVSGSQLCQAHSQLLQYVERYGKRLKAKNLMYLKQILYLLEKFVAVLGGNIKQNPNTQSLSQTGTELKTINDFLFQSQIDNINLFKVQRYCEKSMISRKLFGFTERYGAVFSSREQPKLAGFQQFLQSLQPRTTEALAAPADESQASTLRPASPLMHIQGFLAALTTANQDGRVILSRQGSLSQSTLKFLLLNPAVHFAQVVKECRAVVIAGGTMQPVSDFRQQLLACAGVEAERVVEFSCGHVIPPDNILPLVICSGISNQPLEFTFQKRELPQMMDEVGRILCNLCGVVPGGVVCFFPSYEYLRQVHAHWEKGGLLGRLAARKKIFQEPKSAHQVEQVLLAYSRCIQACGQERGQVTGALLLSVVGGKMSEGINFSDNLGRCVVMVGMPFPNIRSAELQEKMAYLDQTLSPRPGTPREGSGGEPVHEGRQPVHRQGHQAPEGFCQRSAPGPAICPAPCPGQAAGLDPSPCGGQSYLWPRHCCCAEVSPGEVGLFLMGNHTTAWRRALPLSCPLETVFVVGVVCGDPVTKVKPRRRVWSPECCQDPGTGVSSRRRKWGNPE
Chain of UniProt Q6P3W2 (Q6P3W2 whole entry, looked up): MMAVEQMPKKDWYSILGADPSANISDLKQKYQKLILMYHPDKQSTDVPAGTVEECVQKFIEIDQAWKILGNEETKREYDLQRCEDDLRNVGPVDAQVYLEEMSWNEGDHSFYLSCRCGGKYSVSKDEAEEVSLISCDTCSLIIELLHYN
Chain of UniProt Q4LDG9 (Q4LDG9 whole entry, looked up): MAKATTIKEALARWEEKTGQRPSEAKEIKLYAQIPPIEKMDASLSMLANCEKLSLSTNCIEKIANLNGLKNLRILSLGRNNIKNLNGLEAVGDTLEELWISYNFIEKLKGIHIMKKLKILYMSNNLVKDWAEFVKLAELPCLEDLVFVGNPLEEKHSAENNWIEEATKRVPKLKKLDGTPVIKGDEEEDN
Chain of UniProt Q96E09 (Q96E09 whole entry, looked up): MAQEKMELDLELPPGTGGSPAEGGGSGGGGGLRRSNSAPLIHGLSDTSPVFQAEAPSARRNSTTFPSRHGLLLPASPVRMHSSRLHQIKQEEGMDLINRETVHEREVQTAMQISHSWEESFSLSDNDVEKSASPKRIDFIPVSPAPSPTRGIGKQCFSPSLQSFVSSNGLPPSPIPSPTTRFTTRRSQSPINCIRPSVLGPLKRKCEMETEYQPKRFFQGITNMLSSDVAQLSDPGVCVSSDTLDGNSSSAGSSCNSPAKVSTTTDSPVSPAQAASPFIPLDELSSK
Chain of UniProt Q01780 (Q01780 whole entry, looked up): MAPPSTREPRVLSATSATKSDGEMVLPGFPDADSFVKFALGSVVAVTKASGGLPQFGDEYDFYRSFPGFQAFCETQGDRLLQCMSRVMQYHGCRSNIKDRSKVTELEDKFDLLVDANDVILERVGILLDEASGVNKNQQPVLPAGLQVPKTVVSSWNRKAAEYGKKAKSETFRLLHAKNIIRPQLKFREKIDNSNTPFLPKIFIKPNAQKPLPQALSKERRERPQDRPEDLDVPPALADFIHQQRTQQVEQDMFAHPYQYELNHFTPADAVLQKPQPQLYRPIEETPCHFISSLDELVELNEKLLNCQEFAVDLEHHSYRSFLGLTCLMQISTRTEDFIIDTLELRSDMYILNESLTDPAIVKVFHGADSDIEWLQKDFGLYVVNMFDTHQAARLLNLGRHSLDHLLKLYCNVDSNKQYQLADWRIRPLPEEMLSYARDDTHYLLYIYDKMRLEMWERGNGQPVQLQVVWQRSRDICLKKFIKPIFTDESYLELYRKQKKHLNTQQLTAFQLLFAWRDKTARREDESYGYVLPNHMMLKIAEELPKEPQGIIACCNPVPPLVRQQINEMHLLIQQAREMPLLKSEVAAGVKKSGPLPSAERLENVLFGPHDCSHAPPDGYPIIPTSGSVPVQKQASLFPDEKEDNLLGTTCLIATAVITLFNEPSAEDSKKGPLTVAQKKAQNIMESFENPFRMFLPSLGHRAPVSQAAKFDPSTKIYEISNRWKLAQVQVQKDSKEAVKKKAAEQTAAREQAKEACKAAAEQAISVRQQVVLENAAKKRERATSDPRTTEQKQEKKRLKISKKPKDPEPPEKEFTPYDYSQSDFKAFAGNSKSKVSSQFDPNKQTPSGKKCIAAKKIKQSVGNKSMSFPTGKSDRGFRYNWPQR
Chain of UniProt Q8NBI2 (Q8NBI2 whole entry, looked up): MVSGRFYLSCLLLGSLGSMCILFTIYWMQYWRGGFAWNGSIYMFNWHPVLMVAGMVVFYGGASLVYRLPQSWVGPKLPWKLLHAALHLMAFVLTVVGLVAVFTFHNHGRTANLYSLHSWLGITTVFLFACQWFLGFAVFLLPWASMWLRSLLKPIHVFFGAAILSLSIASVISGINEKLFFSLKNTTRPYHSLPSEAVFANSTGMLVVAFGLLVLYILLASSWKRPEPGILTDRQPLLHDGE
Chain of UniProt Q07973 (Q07973 whole entry, looked up): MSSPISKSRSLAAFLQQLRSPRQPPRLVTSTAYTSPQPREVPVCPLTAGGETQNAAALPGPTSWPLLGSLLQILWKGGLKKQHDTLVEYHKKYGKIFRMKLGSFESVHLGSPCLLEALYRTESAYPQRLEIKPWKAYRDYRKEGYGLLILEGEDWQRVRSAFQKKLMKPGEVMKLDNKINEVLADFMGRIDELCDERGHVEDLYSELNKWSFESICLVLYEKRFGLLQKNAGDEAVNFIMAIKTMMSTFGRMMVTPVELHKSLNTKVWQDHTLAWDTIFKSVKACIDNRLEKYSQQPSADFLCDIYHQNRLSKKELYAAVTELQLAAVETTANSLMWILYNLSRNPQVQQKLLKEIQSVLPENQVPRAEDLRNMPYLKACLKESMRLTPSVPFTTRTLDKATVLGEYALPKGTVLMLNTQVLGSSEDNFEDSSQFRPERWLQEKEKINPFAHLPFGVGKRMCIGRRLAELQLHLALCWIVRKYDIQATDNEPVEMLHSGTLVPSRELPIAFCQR

Target	log2 fold change (IRAK-1-4 Inhibitor I)	log2 fold change (ibrutinib)	log2 fold change [1]	log2 fold change (ralimetinib)	log2 fold change [2]	log2 fold change [3]	log2 fold change [4]	log2 fold change (pinometostat)	log2 fold change [5]	log2 fold change [6]	log2 fold change [7]	log2 fold change [8]	log2 fold change [9]	log2 fold change [10]	log2 fold change (Nexturastat A)	log2 fold change (vemurafenib)	log2 fold change [11]	log2 fold change [12]	log2 fold change (givinostat)	log2 fold change (barasertib)
EOGT (UniProt Q5NDL2)	-0.002	0.005	0.006	-0.036	0.016	-0.024	0.026	0.075	0.002	0.003	-0.043	-0.073	-0.088	-0.052	0.033	-0.05	-0.098	-0.043	0.02	-0.026
EXOSC10 (UniProt Q01780)	0.165	0.033	0.026	-0.261	-0.01	0.213	0.247	0.059		0.076	-0.537	0.061	-0.07	-0.123	0.762 (active)	-0.221	-0.18	-0.168	0.147	0.036
DOLPP1 (UniProt Q86YN1)	0.008	-0.017	-0.19	-0.128		-0.045	-0.154	-0.056	0.016	0.036		0.012	-0.094	0.026		-0.057	-0.042	-0.018	-0.027	0.057
DDX11 (UniProt Q96FC9)	0.152	0.001	-0.119	-0.033	-0.003	0.022	0.09	-0.316	-0.02	0.023	-0.04	0.052	-0.035	0.043	-0.011	-0.072	0	-0.006	-0.029	0.125
EXOC4 (UniProt Q96A65)	-0.123	-0.028	-0.007	0.024	-0.099	-0.442 (active)	0.04	0.143	0.035	-0.01	-0.021	0.029	0.021	0.001	0.209	-0.003	0.098	0.01	0.133	0.139
EIF2AK3 (UniProt Q9NZJ5)	-0.136	0.13	-0.369		-0.322	0.011		-0.048	-0.106	0.032			0.036	-0.043	-0.595		-0.161	0.244	0.027	0.151
FAM193B (UniProt Q96PV7)	-0.049	-0.266	-0.03		-0.05			0.112		-0.181	-0.16		-0.114	-0.034	0.054	-0.114	0.005			0.045
FAM122A (UniProt Q96E09)	0.002	0.016	-0.015	-0.053	0.105	0.066	0.016	-0.008	0.007	-0.117	-0.01	-0.005	0.045	-0.006	0.107	-0.017	0.095	0.026	0.064	-0.016
EPHX2 (UniProt P34913)	0.044	0.096	-0.024	-0.026	-0.018	0.285 (active)	0.012	0.144	0.073	-0.006	0.112	0.129	0.031	-0.017	0.193	-0.012	-0.025	-0.075	-0.014	-0.029
DOCK8 (UniProt Q8NF50)	0.047	0.015	0.029	0.105	-0.198	0.152	0.274	0.059	0.064	-0.121	-0.094	-0.051		-0.086	0.468	0.134		0.093	0.245	0.055
DNAJC24 (UniProt Q6P3W2)	-0.035	0.011		0.058	0.026	-0.037	0.058	-0.019	0.062	-0.023	-0.024	0.368	0.104	0.008	-0.208	0.008	-0.034	0.027	0.07	0.008
DCTPP1 (UniProt Q9H773)	0.017	0.011	0.03	0.062	-0.039	0.075	-0.105	-0.067	0.061	0.165	0.003	-0.078	0.009	0.008	0.067	0.126	-0.043	-0.009	-0.019	0.059
DPYSL2 (UniProt Q16555)	-0.003	0.092	0.024		0.092	0.066		0.009	-0.007	0.01	-0.056		0.03	0.033	-0.176	-0.056	-0.002	-0.065	0.03	0
CYP24A1 (UniProt Q07973)	-0.162	-0.044	0.187	0.412		0.069	0.31	0.276	0.083	-0.089		0.051	-0.039	-0.306		-0.198	-0.057	-0.183	0.233	-0.146
DNAL1 (UniProt Q4LDG9)	0.012	-0.082	0.042	0.042	0.183		0.007	0.093				0.049		0.069	-0.135	0.013				0.012
CYB561A3 isoform 2 (UniProt Q8NBI2)	0.024	0.014	0.033	-0.026		-0.164	-0.019	-0.054	-0.069	-0.027	0.051	0.025	-0.074	0.02			0.059	-0.086	0.033	-0.057
EIF4G3 isoform 3 (UniProt O43432)	0.012	0	-0.074	-0.003		-0.079	0.017	0.079	-0.227	0.03	-0.024	0.01	0	-0.015		0.047	0.002	0.067	0.08	0.059
